The results in this text go back to PubChem BioAssay (EPA / NIEHS).

Structures are written as SMILES. “And” between values parts separate entries of the source, which are not always exact repeats. Equal values may be shown once. The source made the active and inactive calls. Rule for the calls: active = hit-call score of the fitted dose curve at least 0.9, where 1 is the maximum; inactive = score below 0.9.

What is called AC50 is the concentration giving half of the maximal activity seen.

Read-out in this test: Actin alpha 1 (ACTA1), ACTA1 (gene 58)
Briefly: BSK_MyoF_ACTA1: BioMAP Diversity Plus: MyoF Assay for Actin alpha 1 (ACTA1) Biomarker Activity (AID 2284244). As to conditions: primary human lung fibroblasts. Here is the method: BSK_MyoF is a cell-based, multiplexed-readout assay that uses lung fibroblasts, […], with measurements taken at 24 hours after chemical dosing in a microplate: 96-well plate.BSK_MyoF_ACTA1 is an assay component measured in the BSK_MyoF assay. It measures a-SMA antibody related to regulation of gene expression using ELISA technology.Data from the assay component BSK_MyoF_ACTA1 was analyzed at the endpoint, BSK_MyoF_ACTA1, in the positive analysis fitting direction relative to DMSO as the negative control and baseline of activity. Using a type of binding reporter, gain or loss-of-signal activity can be used to understand protein changes. To generalize the intended target to other relatable targets, this assay endpoint is annotated to the 'cell adhesion molecules' intended target family, where the subfamily is 'actin'.
The levels of cell surface (or secreted, indicated by the prefix "s") biomarker endpoints were measured by ELISA. Overt cytotoxicity to cells in confluent adherent cultures (all systems other than the BT system) was assessed by measuring total protein levels using sulforhodamine B (SRB) staining in parallel cultures at the time of biomarker measurements, indicated as SRB endpoints. For proliferation assays for adherent cell types, individual cell types are cultured at sub-confluence and relative cell numbers quantified by SRB staining at time points optimized for each system (48 h: 3C and CASM3C systems; 72 h: BT and HDF3CGF systems; 96 h: SAg system). SRB was performed by staining cells with 0.1% SRB after fixation with 10% TCA and reading wells at 560 nm.Viability and proliferation of PBMC (T cells) was quantified by Alamar Blue reduction for the SAg and BT systems. For PBMC viability (referred to as PBMC Cytotoxicity within the assay endpoint names), cells were plated (75,000/well in a 96-well plate) and then chemical samples added for 1 h before addition of activators, SEB and TSST-1 (20 ng/mL final concentration each). Cells were incubated for 90 h. Then, Alamar Blue (20 uL/well) (Invitrogen, Cat DAL1100) was added for 6 h, and the plates were read with a fluorescence microplate reader at 546/580 nm (excitation/emission). For PBMC proliferation, cells were plated and activated as above but incubated for only 16 h prior to addition of Alamar Blue. Plates were read after 6 h.
`CCOP(=S)(OCC)SCS(=O)(=O)CC`: the outcome was inactive.
Same read-out and setting: the same measure for `CCCCOCCOP(=O)(OCCOCCCC)OCCOCCCC`: “inactive”; for `O=C(O)C(F)(F)C(F)(F)C(=O)O`: “inactive”; for `O=C(O)C=CC(F)(C(F)(F)F)C(F)(F)F`: “inactive”.
The same measure, in the same setting: the same measure for `O=P(OCC(Br)CBr)(OCC(Br)CBr)OCC(Br)CBr` (stereo not drawn): “inactive”; for `CCOP(=S)(S)OCC`: “inactive”.
On to `OCC(F)(F)OC(F)(F)C(F)(F)OC(F)(F)C(F)(F)OC(F)(F)F`, for which the AC50 was 18.3 µM (active) and 11.5 µM (active).
On to `N#Cc1cc([N+](=O)[O-])ccc1N`, for which the result was inactive.
With `O=C(O)C(F)(F)OC(F)(F)C(F)(F)OC(F)(F)C(=O)O`, the result was inactive.
In the case of `CCCCC(CC)COP(=O)(Oc1ccccc1)Oc1ccccc1` (stereo not drawn), the AC50 was 8.64 µM (active).
On to `OCC(F)(F)OC(F)(F)C(F)(F)OC(F)(F)C(F)(F)OC(F)(F)CO`, for which the AC50 is 20.5 µM (active) and 30 µM (active).
Take `CCOP(=S)(OCC)SCn1nnc2ccccc2c1=O`: the outcome was inactive.
As to `N#Cc1c(-c2ccc(Cl)cc2)[nH]c(C(F)(F)F)c1Br`, the AC50 was 0.329 µM (active).
Still for that read-out and setting: the same measure for `ClC(Cl)=C(c1ccc(Cl)cc1)c1ccccc1Cl`: 5.45 µM (active).
Consider `Nc1ccc([N+](=O)[O-])cc1Cl`, for which the result was inactive.
The same measure, in the same setting: the same measure for `CC(O)C(F)(F)C(F)(F)F` (stereo not drawn): “inactive”; for `COP(N)(=S)OC`: “inactive”; for `CCCCC(CC)COC(=O)c1c(Br)c(Br)c(Br)c(Br)c1C(=O)OCC(CC)CCCC` (stereo not drawn): “inactive”.
Still for that read-out and setting: as for `NC(=O)C(F)(F)C(F)(F)F`, the entry is “inactive”.
For `CC(C)Nc1ccc(Nc2ccccc2)cc1`, the concentration at half-maximal activity (AC50) is 22.7 µM (active).
On the same count and under the same terms, as for `C=CC(=O)OCC(F)(F)C(F)F`, the figure is 48.8 µM (active) and 46.5 µM (active).
As to `CCOP(=S)(NC(C)C)Oc1ccccc1C(=O)OC(C)C` (stereo not drawn), the result was inactive.
For `O=C(O)C(F)(F)OC(F)(F)C(F)(F)OC(F)(F)F`, the outcome was inactive.
Take `C=CC(=O)OCC(CC)(COC(=O)C=C)COC(=O)C=C`: the AC50 is 2.93 µM (active).
Take `CC(Cl)CN(C)C` (stereo not drawn): the result was inactive.
The same measure, in the same setting: the same measure for `COC(=O)C(F)(F)C(F)(F)OC(F)(C(F)(F)F)C(F)(F)OC(F)=C(F)F` (stereo not drawn): “inactive”; for `O=C(O)C(F)(OC(F)(F)C(F)(F)C(F)(F)F)C(F)(F)F` (stereo not drawn): “inactive”; for `COP(=O)(O)OC`: “inactive”.
Take `O=S(=O)(F)C(F)(F)C(F)(F)C(F)(F)C(F)(F)C(F)(F)C(F)(F)C(F)(F)C(F)(F)F`: the result was inactive.
On the same count and under the same terms, as for `OCC(F)(F)OC(F)(F)C(F)(F)OC(F)(F)CO`, the entry is “inactive”.
Consider `CC(C)(C)c1ccccc1OP(=O)(Oc1ccccc1)Oc1ccccc1`, for which the AC50 was 20 µM (active).
In the case of `FC(F)(F)C(F)(C(F)(F)F)C(F)(F)C(F)(F)CC1CO1` (stereo not drawn), the outcome was inactive.
Still for that read-out and setting: as for `Cc1c([N+](=O)[O-])cc2c(c1[N+](=O)[O-])C(C)(C)CC2(C)C`, the entry is “inactive”.
For `O=c1ssc(Cl)c1Cl`, the AC50 was 6.24 µM (active).
On to `O=S1(=O)OCC2C(CO1)C1(Cl)C(Cl)=C(Cl)C2(Cl)C1(Cl)Cl` (stereo not drawn), for which the result was inactive.
On the same count and under the same terms, as for `Cc1ccc2c(c1N)C(=O)c1ccccc1C2=O`, the entry is “inactive”; as for `c1ccc2c(c1)sc1ccccc12`, “inactive”.
For `CCOP(=S)(OCC)SCSc1ccc(Cl)cc1`, the AC50 is 3.97 µM (active).
